Compound activity: PubChem, several laboratories
NADH enzymes – blocks coupling enzymes of NAD/NADH assays. coupled PK/LDH NADH assays, four targets. IC50, µM (top dose mostly 10 µM), inactives show top-dose inhibition. 65,000 compounds, 0.02% hits;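 active = single-dose screening hits from any of four coupled enzyme assays that gave an IC50 when retested across doses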;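 note: the DPM-DC format reads NADH fluorescence rather than 340 nm absorbance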
Cdc25B block – human M-phase inducer phosphatase 2 inhibition. recombinant Cdc25B, OMFP fluorescence Ex485/Em525. inhibition, %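 (compounds tested at 10 µM final in the well)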. 65,000 compounds, 0.1% hits. AID 368; in the data active = inhibition above about 50%
Target sequence (P30305 whole entry, looked up): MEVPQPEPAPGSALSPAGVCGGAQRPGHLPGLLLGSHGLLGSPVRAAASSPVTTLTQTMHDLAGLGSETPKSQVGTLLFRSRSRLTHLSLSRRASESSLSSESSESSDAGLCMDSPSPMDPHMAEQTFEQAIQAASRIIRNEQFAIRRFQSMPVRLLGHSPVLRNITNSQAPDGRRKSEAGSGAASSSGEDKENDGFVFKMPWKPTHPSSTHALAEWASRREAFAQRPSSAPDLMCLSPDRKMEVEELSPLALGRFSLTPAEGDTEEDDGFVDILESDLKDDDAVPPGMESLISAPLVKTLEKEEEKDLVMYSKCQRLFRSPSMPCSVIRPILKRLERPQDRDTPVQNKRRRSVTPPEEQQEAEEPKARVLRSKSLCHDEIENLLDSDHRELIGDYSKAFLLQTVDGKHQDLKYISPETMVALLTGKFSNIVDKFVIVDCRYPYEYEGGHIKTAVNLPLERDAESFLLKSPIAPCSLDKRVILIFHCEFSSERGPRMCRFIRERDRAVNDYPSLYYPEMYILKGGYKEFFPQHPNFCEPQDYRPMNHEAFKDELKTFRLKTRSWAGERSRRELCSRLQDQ
MKP-1 inh – inhibitors of human MKP-1 phosphatase | recombinant MKP-1, OMFP hydrolysis fluorescence | inhibition, %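 (compounds tested at a single concentration somewhere between 10 and 100 µM)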 | 65,000 compounds, 0.15% hits | AID 374;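 active = inhibition above about 50%, limit read from the data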;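 note: 0% = DMSO max control wells and 100% = wells with enzyme stopped by NaOH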
A340 absorber – compound absorbs light at 340 nm | fold change at 10 µM | 65,000 tested, under 10 active | compound absorbance at 340 nm, fold over control;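 active = at 10 µM dose, initial 340 nm absorbance at least 2 fold that of control wells; inactive = change under 2 fold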;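 note: initial absorbance extrapolated from kinetic A340 decline of NADH oxidation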
Hsp90 inh – displaces geldanamycin probe from tumor Hsp90; NCI-N417 lysate Hsp90, Cy3B-geldanamycin FP displacement; AID 429; 64,000 compounds, 0.35% hits; P07900; inhibition, % at 30 µM;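 active = inhibition above 50%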;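 note: 0% = tracer plus lysate wells and 100% = tracer alone without lysate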
Autofluor 339 – intrinsic fluorescence of library compounds, ex339/em460 – biochemical, MLSMR library, data from DPM-DC assay, artefact control, profiling panel; compound autofluorescence, ex339/em460 nm, NADH buffer; active compounds read high; 1 = no-compound wells, NADH background; fluorescence fold increase at 10 µM; 65,000 compounds, 5.5% hits;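 active = at 10 µM, mean starting fluorescence two-fold or more over control wells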;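 note: signal is the first read of a kinetic run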
* = called active by the depositor; · = no result given. Shown are actives, neighbours in structure and some others; about 5.7% of the full set was active somewhere.

SMILES	NADH enzymes	Cdc25B block	MKP-1 inh	A340 absorber	Hsp90 inh	Autofluor 339
Cc1ccc(-c2noc(-c3cccs3)n2)cc1	1.0%	3.0	7.8	1.05	-0.5	1.11
CCOc1ccc2nc(NC(=O)C3CCN(c4cnccn4)CC3)sc2c1	10.0%	1.9	-19.4	1.04	16.6	2.61*
Cc1nn(C)c(C)c1CN(C)C(=O)c1cc2nc(-c3ccco3)cc(C(F)(F)F)n2n1	8.0%	-11.0	16.1	1.13	-2.1	2.54*
CCOC(=O)N1CCC(NC(=O)c2cc3cc4cc(OC)ccc4nc3o2)CC1	5.0%	9.8	11.4	1.06	-2.3	5.11*
CCCCCCCC/C=C\CCCCCCCC(=O)NCCc1ccc(O)c(O)c1	·	·	·	·	83.8*	·
COc1ccc2[nH]c(=O)c(-c3noc(-c4ccccc4)n3)cc2c1	4.0%	1.0	19.4	1.04	-4.2	3.57*
Cc1ccc(C(=O)NC(C)(COc2nonc2C)COc2nonc2C)cc1	3.0%	-0.2	-4.5	1.04	0.6	1.09
COC(=O)c1ccc(CSc2ccc3nnc(-c4cccc(F)c4)n3n2)o1	13.0%	-11.7	-1.9	1.03	-0.2	1.45
NC1CONC1=O (configuration not stated)	·	·	·	·	-0.8	·
CCOC(=O)CCc1c(C)c2ccc(OC(C)C(=O)OCC)c(C)c2oc1=O (configuration not stated)	2.0%	2.0	6.3	1.12	1.1	3.77*
O=c1c2c([nH]c3ccccc13)C(=C1CCCC1)CC2	0.0%	3.8	-9.3	1.12	-7.7	2.11*
CCN(CC)CCNc1ncnc2c1[nH]c1ccc(OC)cc12	5.0%	-12.1	-27.3	1.05	1.7	2.36*
Cc1cc2c(=O)n(CC(=O)NCC(=O)N3CCN(Cc4ccccc4)CC3)cnc2s1	2.0%	1.6	1.4	1	-4.6	1.11
CC(=O)c1cccc(S(=O)(=O)N(CCCO)Cc2cc3ccc(C)cc3[nH]c2=O)c1	5.0%	3.7	-4.8	1.1	-2.4	1.07
CCn1c(SCc2c(F)cccc2Cl)nnc1-c1ccco1	0.0%	-4.1	1.9	1.05	-1.0	1.1
Cc1cc(N)n2ncc(-c3cccc(Br)c3)c2n1	11.0%	-9.3	-3.5	1.05	-4.0	2.19*
CCc1cc2c(=O)c(-c3cnn(-c4ccccc4)c3)coc2c(CN2CCOCC2)c1O	9.0%	-5.5	5.9	0.97	-4.5	2.88*
O=C(COn1nnc2ccc(Cl)cc21)NCc1ccccc1	4.0%	-13.7	31.0	0.99	-2.9	1.08
COc1ccc(-c2cn3cccnc3n2)cc1NC(=O)C1CCCC1	12.0%	-6.3	3.5	1.07	-4.0	4.78*
CCCCCC(=O)Nc1ccc2oc(-c3cccnc3)nc2c1	12.0%	14.1	14.2	1.03	2.1	3.74*
O=c1c2ccccc2nc2n1CCCS2	0.0%	-7.1	12.6	1.06	0.9	1.1
CSc1nc2[nH]c3c(c2c2nncn12)CC(C)(C)OC3	3.0%	-36.8	-9.4	1.1	-1.6	1
CCn1c(SCC(=O)Nc2ccc(N(C)C)cc2)nnc1-c1cccc(C)c1	1.0%	-5.1	-19.4	0.99	3.0	1.03
CC(C)Cc1nc(N2CCN(C(=O)C(C)C)CC2)c(C#N)c2c1CCC2	15.0%	17.7	-15.1	1.03	-1.6	2.14*
O=C(Cn1nnc(-c2ccccc2)n1)OCc1csc(-c2ccccc2)n1	5.0%	4.8	0.0	1.02	-2.0	1.13
SMILES	NADH enzymes	Cdc25B block	MKP-1 inh	A340 absorber	Hsp90 inh	Autofluor 339
CCOC(=O)c1cc2c(=O)n3ccccc3nc2n(Cc2ccco2)c1=NC(=O)c1cccnc1	3.0%	-1.0	6.7	1.01	·	2.25*
CN(C)c1ccc(-c2nc3ccccc3n2C)cc1	13.0%	-12.0	-7.9	1.08	0.2	3.62*
Cc1cc(NCc2ccccc2)nc(-c2ccccc2O)n1	9.0%	-13.6	2.3	1.09	-1.2	2.19*
O=C(c1cnn2c(C(F)F)cc(-c3ccccc3)nc12)N1CCSCC1	7.0%	-9.2	-0.3	1.07	1.9	1.19
Cc1nn(-c2ccccc2)c2sc(C(=O)C(C#N)c3ccccn3)cc12 (configuration not stated)	4.0%	34.2	28.0	1.03	-3.2	1.3
O=C(O)c1oc2ccc(Br)cc2c1-n1cccc1	4.0%	6.4	4.0	1.02	-4.2	1.15
Cc1cc(C)c(S(=O)(=O)NCc2cn3c(C)csc3n2)cc1C	25.0%	-2.7	-1.2	1.03	-2.0	1.07
CCN(CC)c1ccc(/C=N/n2nnnc2N)c(O)c1	6.0%	-3.2	13.4	1.03	6.3	1.71
COc1ccc(C2C(C(=O)NCC3CCCO3)c3cc(OC)c(OC)cc3C(=O)N2C)cc1OC (configuration not stated)	3.0%	-11.6	4.9	1.05	·	1.11
COc1ccc(CNc2nc3nc(C)c(Cl)c(C)n3n2)cc1OC	4.0%	2.8	-8.8	1.03	-3.6	1.07
CCOC(=O)c1c(C)n(C)c2ccc(OC)c(NC(=O)CN3CCN(Cc4ccccc4)CC3)c12	5.0%	16.3	18.8	1.01	-4.5	1.05
CCOC(=O)c1[nH]c2ccc(OC)cc2c1NS(=O)(=O)c1ccc(OC)cc1OC	3.0%	-10.5	-28.6	1.07	-7.6	1.66
O=C(NCC(=O)N(c1ccccc1)C(C(=O)NCC1CCCO1)c1ccccc1)c1ccco1 (configuration not stated)	4.0%	-4.7	26.9	1.02	-0.3	1.05
OCC1NC[C@@H](O)C(O)[C@@H]1O (some centres not stated)	·	·	·	·	-2.3	·
COc1ccc(CNC(=O)c2cnc3scc(C)n3c2=O)cc1	9.0%	4.2	2.6	1.18	-3.2	2.13*
CCC1CCc2c(sc(NC(=O)c3ccoc3C)c2C(N)=O)C1 (configuration not stated)	0.0%	-2.6	42.7	1.09	-13.8	2.08*
O=C1CCNc2cc3ccccc3cc21	3.0%	12.4	2.7	1.01	12.3	2.02*
COC(=O)CSc1nc(C)c(C(C)=O)cc1C#N	3.0%	-20.9	-2.6	0.98	-2.4	1.06
CCc1ccc(NC(=O)c2ccc3c(c2)C(=O)N(Cc2ccco2)C3=O)cc1	1.0%	12.3	39.9	1.06	-2.9	1.16
Cc1cc2c3nonc3ccc2n1-c1ccccc1	6.0%	-15.5	6.5	1.04	·	2.25*
CCCCc1cc(=O)oc2cc(OCc3nn[nH]n3)c(Cl)cc12	7.0%	2.4	19.6	1.12	-3.3	2.48*
CCCn1c(O)c(CN2CCCCC2)c(C)c(C#N)c1=O	3.0%	-0.1	19.5	1.06	-4.2	1.5
CCC(=O)N1CCN(c2ccc(Cl)cc2NC(=O)c2ccc(Br)o2)CC1	1.0%	7.3	18.4	1.04	-3.2	1.11
O=c1c(O)c(-c2cc(O)c(O)c(O)c2)oc2cc(O)cc(O)c12	·	·	·	·	100.0*	·
CCOc1c(Br)cc(C2NS(=O)(=O)N=C3CCCCCN32)cc1OC (configuration not stated)	5.0%	6.1	-2.8	1	-1.9	1.06
CCOC(=O)c1sc(NC(=O)CSc2n[nH]c(-c3ccccc3)n2)c(C#N)c1C	5.0%	6.0	12.5	1.02	-4.1	1.26
